The results in this text go back to PubChem BioAssay (Tox21).

Assay [1] is described as follows: Caspase-3/7 induction in HepG2 cells by small molecules, qHTS assay (AID 1346978). Note: nearly all actives have a fitted effect of over 15% in size. In outline: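 Wild-type HepG2 cells, 2,000/well, settled 5 hr at 37 C and 5% CO2, then compound-treated for 17 hr; caspase-3/7 activity read by luminescent Caspase-Glo 3/7 after 30 min at room temperature.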
(In general: In qHTS, concentration-response curves come from the screen itself.)

Assay [2] is described as follows: Caspase-3/7 induction in CHO-K1 cells by small molecules, qHTS assay (AID 1346980). Note: nearly all actives have a fitted effect of over 15% in size. The method in brief:
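Wild-type CHO-K1 cells exposed to compounds for 17hr at 37 C, 5% CO2. Caspase-3/7 activity then measured by Caspase-Glo 3/7 luminescence after 30min at room temperature.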

Assay [3] addresses Nuclear receptor subfamily 1 group I member 2 (Homo sapiens) (UniProt O75469). The assay can be described thus: Human pregnane X receptor (PXR) small molecule agonists, qHTS assay (AID 1346982). Note: nearly all actives have a fitted effect of over 35% in size. Note: potency is the fitted concentration of half-maximal effect. The method in brief: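 PXR-Luc HepG2 reporter cells (CYP3A4-driven luciferase) in 5% charcoal-stripped FBS medium, plated 5 h before compound addition, then treated 24 h at 37C. Luciferase read by ONE-Glo luminescence after 30 min at room temperature.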

The target of assay [4] is Nuclear receptor subfamily 1 group I member 2 (Rattus norvegicus) (UniProt Q9R1A7). The assay can be described thus: Rat pregnane X receptor (rPXR) activation by small molecules, qHTS assay (AID 1346983). Note: nearly all actives have a fitted effect of over 20% in size. The note with it: rPXR luciferase reporter cells, One-Glo luminescence, 24 h; max activation: active compounds read high. In outline:
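Cell-based rPXR activation assay: rPXR cells, 2,000 per well, rested 5hr at 37 C, then exposed to compounds in DMSO for 24 hr at 37 C. Luciferase activity read by One-Glo luminescence after 30 min at room temperature.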

The target of assay [5] is Nuclear receptor subfamily 1 group I member 2 (Homo sapiens) (UniProt O75469). Put plainly: CYP3A4 induction through human pregnane X receptor (PXR) by small molecules, qHTS assay (AID 1346984). Note: nearly all actives have a fitted effect of over 40% in size. In outline:
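DPX-2 HepG2 cells carrying a PXR response element and CYP3A4-promoter luciferase construct, treated with compounds 24 hr at 37C. Then P450-Glo CYP3A4 Luciferin-IPA substrate (3uM final) for 3 hr at 37C, One-Glo added, luminescence read.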

Assay [6] shares this target. Put plainly: Human pregnane X receptor (PXR) activation by small molecules, qHTS assay (AID 1346985). Note: nearly all actives have a fitted effect of over 40% in size. In outline:
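DPX-2 cells (HepG2 co-transfected with a PXR response element and a CYP3A4-promoter luciferase construct) were seeded at 2,000 per well, rested 5 hr at 37C, then exposed to DMSO-dissolved compounds for 24 hr. Activation was read as luciferase luminescence.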

The target in assay [7] is Cytochrome P450 2C19 (Homo sapiens) (UniProt P33261). Put plainly: Cytochrome P450 Family 2 Subfamily C Member 19 (CYP2C19) small molecule antagonists: luciferase reporter qHTS assay (AID 1671197). Note: nearly all actives have a fitted effect of over 65% in size. Note: potency is the fitted concentration of half-maximal effect. In outline:
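Luminescent readout of CYP2C19 activity: luciferin product detected 20 min after adding detection reagent. Before that, compound and enzyme-substrate mix preincubated 10 min at room temperature; NADPH-regenerating system started a 1 h, 37C reaction. Ketoconazole as positive control.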

In assay [8] the target is Cytochrome P450 2C9 (Homo sapiens) (UniProt P11712). Put plainly: Cytochrome P450 Family 2 Subfamily C Member 9 (CYP2C9) small molecule antagonists: luciferase reporter qHTS assay (AID 1671198). Note: nearly all actives have a fitted effect of over 50% in size. Note: potency is the fitted concentration of half-maximal effect. In outline: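 P450-Glo proluciferin substrate with CYP2C9 enzyme; 10 min RT preincubation, then NADPH regeneration 1 h at 37C; luciferin detection reagent 20 min RT, luminescence in relative luminescence units.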
Cytochrome P450 2C9 (Homo sapiens), sequence (P11712 whole entry, looked up): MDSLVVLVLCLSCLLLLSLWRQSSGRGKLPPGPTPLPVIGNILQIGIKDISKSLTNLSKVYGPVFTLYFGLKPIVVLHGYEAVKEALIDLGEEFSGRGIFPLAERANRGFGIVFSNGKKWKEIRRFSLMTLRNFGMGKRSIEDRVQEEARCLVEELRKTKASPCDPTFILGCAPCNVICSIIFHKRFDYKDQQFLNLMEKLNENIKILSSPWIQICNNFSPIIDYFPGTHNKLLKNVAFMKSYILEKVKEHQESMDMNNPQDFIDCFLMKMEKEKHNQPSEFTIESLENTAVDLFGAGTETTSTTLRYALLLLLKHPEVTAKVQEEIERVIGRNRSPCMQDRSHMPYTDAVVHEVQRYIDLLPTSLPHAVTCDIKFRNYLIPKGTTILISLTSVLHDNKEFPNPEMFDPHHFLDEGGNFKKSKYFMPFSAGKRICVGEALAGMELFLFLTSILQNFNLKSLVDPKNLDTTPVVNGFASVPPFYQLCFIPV

Assay [9] deals with Cytochrome P450 1A2 (Homo sapiens) (UniProt P05177). Put plainly: Cytochrome P450 Family 1 Subfamily A Member 2 (CYP1A2) small molecule antagonists: luciferase reporter qHTS assay (AID 1671199). Note: nearly all actives have a fitted effect of over 50% in size. Note: potency is the fitted concentration of half-maximal effect. In outline:
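P450-Glo CYP1A2 enzyme–proluciferin substrate mix with compound 10 min at room temperature, then NADPH regeneration 1 h at room temperature. Luciferin detection reagent added, luminescence read after 20 min; furafylline positive control.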
(In general: Reporter assays use an easily measured gene product as a stand-in for the process of interest.)

Assay [10] has as its target Voltage-gated inwardly rectifying potassium channel KCNH2 (Homo sapiens) (UniProt Q12809). Put plainly: Human Ether-a-go-go-Related Gene (hERG) channel small molecule antagonists: fluorescence cell-based qHTS assay (AID 1671200). Note: nearly all actives have a fitted effect of over 50% in size. Note: potency is the fitted concentration of half-maximal effect. The method in brief:
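Channel function was assessed by thallium flux. Cells seeded the previous day and kept at 37 C took up FluxOR II dye over 1 h in the dark at room temperature, then sat another 10 min before stimulation.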
In general terms: The hERG channel carries a current that helps repolarise heart muscle cells.

The target in assay [11] is Cytochrome P450 3A4 (Homo sapiens) (UniProt P08684). The assay can be described thus: Cytochrome P450 Family 3 Subfamily A Member 4 (CYP3A4) small molecule antagonists: luciferase reporter qHTS assay (AID 1671201). Note: nearly all actives have a fitted effect of over 50% in size. Note: potency is the fitted concentration of half-maximal effect. In outline:
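Compounds in DMSO were pin-transferred onto CYP3A4 enzyme-substrate mix and held 10 min at room temperature. NADPH regenerating solution started the reaction for 1 h; luciferin detection reagent stopped it, and luminescence was read after 20 min.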

A short description of assay [12]: Caspase-3/7 induction in CHO-K1 cells by small molecules, qHTS cell viability counter screen (AID 1346979). Note: nearly all actives have a fitted effect of over 35% in size. Note: potency is the fitted concentration of half-maximal effect. The method in brief: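 Cells (CHO-K1, wild type) are plated at 1,500 per well and incubated 5hr. Test compounds in DMSO are then pinned in, followed by 16hr at 37C and 5% CO2. Viability is read by CellTiter-Fluor fluorescence after 1hr.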
The nature of assay [13]: Caspase-3/7 induction in HepG2 cells by small molecules, qHTS cell viability counter screen (AID 1346981). Note: series mostly up to about 92 µM; nearly all actives have a fitted effect of over 30% in size. In outline: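 Wild-type HepG2 cells, 2,000/well, settled 5 hr at 37 C, 5% CO2 before compound addition. Viability read by CellTiter-Fluor fluorescence, reagent added after 16 hr compound exposure, then 1 hr at 37C, in the same wells as the caspase read.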
The target in assay [14] is Cytochrome P450 2D6 (Homo sapiens) (UniProt P10635). Put plainly: Cytochrome P450 Family 2 Subfamily D Member 6 (CYP2D6) small molecule antagonists: luciferase reporter qHTS assay (AID 1671196). Note: nearly all actives have a fitted effect of over 50% in size. Note: potency is the fitted concentration of half-maximal effect. The method in brief: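 Cell-free P450-Glo system: CYP2D6 with proluciferin substrate was pre-incubated with compound for 10 min, then reacted with NADPH regeneration for 1 h at room temperature. Luciferin product was detected after 20 min, and data were reported as relative luminescence units.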
Cytochrome P450 2D6 (Homo sapiens), sequence (P10635 whole entry, looked up): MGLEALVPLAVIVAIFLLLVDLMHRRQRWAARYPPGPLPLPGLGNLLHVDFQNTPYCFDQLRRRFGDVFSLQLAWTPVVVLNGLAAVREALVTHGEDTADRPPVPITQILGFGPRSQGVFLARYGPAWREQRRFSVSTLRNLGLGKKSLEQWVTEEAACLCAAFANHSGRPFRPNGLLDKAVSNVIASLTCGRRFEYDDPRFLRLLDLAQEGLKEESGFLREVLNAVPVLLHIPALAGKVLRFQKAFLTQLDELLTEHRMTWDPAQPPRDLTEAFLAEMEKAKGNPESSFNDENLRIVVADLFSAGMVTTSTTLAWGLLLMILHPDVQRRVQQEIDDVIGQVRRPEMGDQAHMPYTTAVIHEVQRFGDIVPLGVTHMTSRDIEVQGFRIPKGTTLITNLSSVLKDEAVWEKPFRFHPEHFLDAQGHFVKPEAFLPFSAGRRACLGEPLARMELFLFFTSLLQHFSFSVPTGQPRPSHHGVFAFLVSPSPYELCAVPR

Values without a mark were called inactive. Records with an inconclusive call do not appear. The source made the active and inactive calls. Calls come from the whole dose curve; as a rule, active = well fitted curve in the direction sought with a large enough effect in the repeat runs; inconclusive = weak or mixed curves; inactive = no such curve, though single readings can be large; an effect the other way counts as inactive or inconclusive.
% is set by controls: 0 for no effect and ±100 for the full control effect.

Nuclear receptor subfamily 1 group I member 2 (Homo sapiens), sequence (O75469 whole entry, looked up): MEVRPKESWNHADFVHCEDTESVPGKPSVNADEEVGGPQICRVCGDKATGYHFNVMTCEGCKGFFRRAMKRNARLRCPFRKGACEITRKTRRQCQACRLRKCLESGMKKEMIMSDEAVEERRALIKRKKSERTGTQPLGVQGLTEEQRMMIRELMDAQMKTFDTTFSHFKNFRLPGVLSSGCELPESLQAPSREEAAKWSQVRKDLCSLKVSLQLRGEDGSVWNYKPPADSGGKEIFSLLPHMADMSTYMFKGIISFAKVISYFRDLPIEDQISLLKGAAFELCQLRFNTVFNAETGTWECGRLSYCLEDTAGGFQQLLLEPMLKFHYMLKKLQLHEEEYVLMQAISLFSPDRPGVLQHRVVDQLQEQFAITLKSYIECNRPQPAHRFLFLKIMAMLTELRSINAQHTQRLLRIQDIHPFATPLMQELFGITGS
Cytochrome P450 1A2 (Homo sapiens), sequence (P05177 whole entry, looked up): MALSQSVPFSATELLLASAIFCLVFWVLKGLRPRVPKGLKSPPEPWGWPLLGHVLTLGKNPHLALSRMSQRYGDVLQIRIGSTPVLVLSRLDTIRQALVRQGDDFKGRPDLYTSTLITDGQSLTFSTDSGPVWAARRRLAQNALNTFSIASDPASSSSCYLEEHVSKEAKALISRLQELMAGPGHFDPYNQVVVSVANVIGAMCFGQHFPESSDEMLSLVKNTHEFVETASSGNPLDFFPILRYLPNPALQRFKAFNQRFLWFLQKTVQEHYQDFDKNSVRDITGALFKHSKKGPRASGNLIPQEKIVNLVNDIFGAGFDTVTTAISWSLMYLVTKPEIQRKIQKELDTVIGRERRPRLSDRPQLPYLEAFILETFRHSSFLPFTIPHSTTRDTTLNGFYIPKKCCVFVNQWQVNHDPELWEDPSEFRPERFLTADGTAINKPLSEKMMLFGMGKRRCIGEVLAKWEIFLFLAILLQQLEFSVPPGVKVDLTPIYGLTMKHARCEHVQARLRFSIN
Cytochrome P450 2C19 (Homo sapiens), sequence (P33261 whole entry, looked up): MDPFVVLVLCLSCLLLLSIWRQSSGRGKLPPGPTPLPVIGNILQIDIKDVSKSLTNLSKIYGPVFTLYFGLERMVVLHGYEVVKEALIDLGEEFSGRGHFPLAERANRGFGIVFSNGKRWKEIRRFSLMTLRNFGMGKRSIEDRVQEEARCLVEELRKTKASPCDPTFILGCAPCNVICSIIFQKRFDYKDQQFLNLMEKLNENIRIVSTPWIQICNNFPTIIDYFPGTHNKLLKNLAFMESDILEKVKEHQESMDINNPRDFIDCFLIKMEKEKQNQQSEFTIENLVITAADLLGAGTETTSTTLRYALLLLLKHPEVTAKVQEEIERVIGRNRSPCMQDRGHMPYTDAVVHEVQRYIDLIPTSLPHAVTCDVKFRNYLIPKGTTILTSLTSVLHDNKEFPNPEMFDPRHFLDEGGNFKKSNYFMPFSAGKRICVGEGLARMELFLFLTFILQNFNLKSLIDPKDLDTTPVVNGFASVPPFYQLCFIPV
Voltage-gated inwardly rectifying potassium channel KCNH2 (Homo sapiens), sequence (Q12809 whole entry, looked up): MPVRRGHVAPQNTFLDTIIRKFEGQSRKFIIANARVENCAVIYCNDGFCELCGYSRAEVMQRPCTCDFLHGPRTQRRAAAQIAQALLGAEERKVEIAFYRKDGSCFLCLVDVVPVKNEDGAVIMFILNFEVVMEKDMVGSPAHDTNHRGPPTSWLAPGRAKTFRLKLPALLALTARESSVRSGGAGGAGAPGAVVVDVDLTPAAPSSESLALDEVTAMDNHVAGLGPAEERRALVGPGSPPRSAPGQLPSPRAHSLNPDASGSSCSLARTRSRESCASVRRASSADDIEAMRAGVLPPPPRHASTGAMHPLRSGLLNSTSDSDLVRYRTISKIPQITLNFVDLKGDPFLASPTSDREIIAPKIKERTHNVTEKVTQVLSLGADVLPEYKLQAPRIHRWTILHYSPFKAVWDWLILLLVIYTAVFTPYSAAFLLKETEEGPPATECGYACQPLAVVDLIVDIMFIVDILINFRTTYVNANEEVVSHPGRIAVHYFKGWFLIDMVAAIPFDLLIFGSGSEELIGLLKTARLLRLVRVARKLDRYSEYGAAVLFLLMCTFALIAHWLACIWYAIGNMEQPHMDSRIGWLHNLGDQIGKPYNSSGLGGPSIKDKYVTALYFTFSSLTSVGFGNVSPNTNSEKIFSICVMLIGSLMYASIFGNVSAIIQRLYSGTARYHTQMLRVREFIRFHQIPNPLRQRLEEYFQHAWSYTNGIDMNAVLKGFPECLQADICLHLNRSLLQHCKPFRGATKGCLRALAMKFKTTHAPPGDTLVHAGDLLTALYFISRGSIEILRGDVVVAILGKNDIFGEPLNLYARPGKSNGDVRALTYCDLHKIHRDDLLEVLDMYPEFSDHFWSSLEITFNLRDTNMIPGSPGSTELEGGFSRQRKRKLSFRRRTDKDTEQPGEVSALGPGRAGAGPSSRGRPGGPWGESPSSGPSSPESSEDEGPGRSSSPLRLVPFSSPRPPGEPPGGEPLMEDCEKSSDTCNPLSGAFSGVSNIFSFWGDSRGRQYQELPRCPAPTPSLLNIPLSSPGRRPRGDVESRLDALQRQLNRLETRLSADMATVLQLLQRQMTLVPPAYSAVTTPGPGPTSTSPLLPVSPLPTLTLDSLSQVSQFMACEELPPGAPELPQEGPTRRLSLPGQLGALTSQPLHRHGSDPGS
Cytochrome P450 3A4 (Homo sapiens), sequence (P08684 whole entry, looked up): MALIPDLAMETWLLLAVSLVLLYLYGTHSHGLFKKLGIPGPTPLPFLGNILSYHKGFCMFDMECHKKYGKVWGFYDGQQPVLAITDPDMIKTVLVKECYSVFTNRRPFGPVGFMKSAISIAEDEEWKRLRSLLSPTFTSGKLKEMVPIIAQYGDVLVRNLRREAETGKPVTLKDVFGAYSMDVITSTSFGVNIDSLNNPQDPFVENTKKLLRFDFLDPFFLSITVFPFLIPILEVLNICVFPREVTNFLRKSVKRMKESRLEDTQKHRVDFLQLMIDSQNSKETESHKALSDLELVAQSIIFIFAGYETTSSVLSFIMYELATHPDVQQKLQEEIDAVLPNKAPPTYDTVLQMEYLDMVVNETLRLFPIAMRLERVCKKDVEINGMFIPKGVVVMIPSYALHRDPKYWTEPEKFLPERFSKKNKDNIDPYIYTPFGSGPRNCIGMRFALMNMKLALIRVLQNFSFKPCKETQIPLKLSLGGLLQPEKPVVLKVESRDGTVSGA
Nuclear receptor subfamily 1 group I member 2 (Rattus norvegicus), sequence (Q9R1A7 whole entry, looked up): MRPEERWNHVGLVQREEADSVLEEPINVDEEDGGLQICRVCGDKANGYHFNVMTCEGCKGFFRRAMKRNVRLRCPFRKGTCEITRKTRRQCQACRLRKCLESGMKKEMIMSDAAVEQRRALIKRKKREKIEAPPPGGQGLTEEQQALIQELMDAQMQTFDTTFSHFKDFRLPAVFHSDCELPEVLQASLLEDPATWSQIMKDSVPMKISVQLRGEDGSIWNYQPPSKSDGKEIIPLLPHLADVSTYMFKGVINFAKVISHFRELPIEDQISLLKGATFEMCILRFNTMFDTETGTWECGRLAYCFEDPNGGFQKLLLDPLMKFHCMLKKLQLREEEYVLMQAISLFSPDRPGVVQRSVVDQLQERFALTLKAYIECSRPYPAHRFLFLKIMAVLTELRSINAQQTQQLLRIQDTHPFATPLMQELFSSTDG

Consider `O=C1OC(CN2CCOCC2)CN1/N=C/c1ccc([N+](=O)[O-])o1` (stereo unspecified), for which the Potency result in assay [1], in assay [2], in assay [3], in assay [5], in assay [6] and in [7] was “inactive” throughout. The Potency entry in assay [8], in assay [9], in assay [10] and in [11] was “inactive” in each case. The max activation in assay [4] was -7.02%.

As to `NC(=O)C(c1ccccc1)(c1ccccc1)[C@@H]1CCN(CCc2ccc3c(c2)CCO3)C1`, the Potency entry in assay [1], in [12], in assay [2], in assay [13], in assay [7] and in assay [8] was “inactive” in each case. Moreover, the Potency entry in assay [9] and in assay [11] was “inactive” each time. Also, the Potency in assay [14] is 0.389 µM (active).

Consider `Cc1oc2c(NC(=O)c3c(Cl)cccc3Cl)cccc2c1C(C)(C)O`, for which the Potency result in assay [1], in assay [2], in [14] and in [7] was “inactive” in each case. In addition, the Potency in assay [12] is 61.1 µM (active); in assay [3], 1.09 µM (active); in assay [8], 1.59 µM (active); in [9], 31.7 µM (active); in assay [11], 28.3 µM (active).

Regarding `C=C1C(=C/C=C2\CCC[C@]3(C)[C@@H]([C@H](C)/C=C/[C@@H](O)C4CC4)CC[C@@H]23)C[C@@H](O)C[C@@H]1O`, the Potency entry in assay [1], in assay [2], in assay [5], in assay [6], in [9] and in assay [10] was “inactive” in each case. Besides, in assay [11], the Potency result is “inactive”. Also, the Potency in assay [12] was 18.8 µM (active); in assay [3] it was 16.8 µM (active); in assay [7], 7.76 µM (active); in assay [8] it was 15.5 µM (active). Further, the max activation in assay [4] is 5.08%.

In the case of `CN(C)C(=O)NC1(c2ccccc2)CCN(CC[C@@]2(c3ccc(F)c(F)c3)CN(C(=O)c3ccccc3)CCO2)CC1`, the Potency result in assay [1], in [2] and in assay [9] was “inactive” each time. Besides, the Potency in assay [3] was 8.02 µM (active); in assay [14], 26.2 µM (active).

In the case of `CN(C)c1ccc(C(c2ccccc2)c2ccc(N(C)C)cc2)cc1`, the Potency result in [1] and in assay [10] was “inactive” throughout. The Potency in [12] is 1.09 µM (active); in assay [3], 21.7 µM (active); in [14] it was 31.7 µM (active); in assay [8], 1.42 µM (active); in assay [9], 14.2 µM (active); in assay [11], 4.48 µM (active).

As for `c1ccc(C(O[C@H]2CCCN(CCc3ccc4c(c3)OCO4)C2)c2ccccc2)cc1`, the Potency result in assay [1] and in assay [12] was “inactive” in each case. In addition, the Potency was 2.45 µM (active) in assay [14], 15.5 µM (active) in assay [8], 30.9 µM (active) in [9] and 0.535 µM (active) in assay [10].

For `CCCCCCCC#N`, the Potency result in [12], in assay [13], in assay [14], in [7], in assay [8] and in assay [11] was “inactive” throughout.
